Assay outcomes as filed in PubChem.
RORg inh – ROR gamma (mouse) transcription inhibition | Drosophila S2 Gal4-RORgamma UAS-luciferase reporter, 20 h | Potency, µM (highest dose often 53.6 µM), inactives show top-dose activity change, negative = inhibition, hits mostly inhibitors | hit rate 5.4% among 310,000 | AID 2551; note: % is set by controls: 0 for no effect and ±100 for the full control effect; nearly all actives have a fitted effect of over 60% in size
Target sequence (P51450 whole entry, looked up, the tested form may be a part): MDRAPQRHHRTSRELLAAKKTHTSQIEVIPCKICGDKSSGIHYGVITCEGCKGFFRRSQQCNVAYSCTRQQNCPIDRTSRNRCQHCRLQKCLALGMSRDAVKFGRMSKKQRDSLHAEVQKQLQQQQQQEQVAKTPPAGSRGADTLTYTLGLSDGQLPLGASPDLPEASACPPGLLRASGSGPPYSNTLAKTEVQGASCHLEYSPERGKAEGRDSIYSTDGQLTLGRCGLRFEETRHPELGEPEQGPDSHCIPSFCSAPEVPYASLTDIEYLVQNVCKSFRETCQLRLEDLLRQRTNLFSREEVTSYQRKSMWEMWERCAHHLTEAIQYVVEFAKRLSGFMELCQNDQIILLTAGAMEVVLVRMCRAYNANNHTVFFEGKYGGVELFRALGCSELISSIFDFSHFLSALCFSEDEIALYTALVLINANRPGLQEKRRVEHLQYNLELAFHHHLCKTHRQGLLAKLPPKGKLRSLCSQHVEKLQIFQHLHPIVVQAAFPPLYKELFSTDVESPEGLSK
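In this cell-based reporter format, copper sulfate (700 uM final) drives Gal4–ROR gamma fusion expression from a metallothionein promoter in Drosophila Schneider cells; compounds preincubated 1 hr, reporter read after 20 hr at ambient temperature.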
Gal4-VP16 FLuc – counter-screen for ROR gamma inhibitors: Gal4-VP16 reporter | Drosophila S2 Gal4-VP16 UAS-luciferase, luminescence, 20 h | Potency, µM (highest dose often 53.6 µM), without a hit: at the top dose activity, negative = inhibition, usual class: inhibitors | hit rate 3.5% among 310,000 | AID 2546;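 note: Gal4-VP16 expression switched on by copper sulfate through the metallothionein promoter; % is set by controls: 0 for no effect and ±100 for the full control effect; nearly all actives have a fitted effect of over 50% in size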
KB-3-1 cytotox – kills parental KB-3-1 adenocarcinoma cells; KB-3-1 viability, CellTiter-Glo ATP luminescence, 72 h; Potency, µM (series often up to 46.1 µM), hits mostly cytotoxic; hit rate 1.4% among 400,000; AID 1347075; note: % is set by controls: 0 for no effect and ±100 for the full control effect; nearly all actives have a fitted effect of over 60% in size
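Luminescent ATP read-out (CellTiter-Glo) measures survival of drug-naive KB-3-1 cells after 72 h compound exposure at 37 °C. Titration series was screened from lowest to highest concentration, with DMSO vehicle plates as background controls.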
SW480 rerep – inducers of DNA re-replication in SW480 colon cancer cells; Potency, µM (titrated, usually from 46.1 µM), for the others: at the top dose re-replication activation, hits mostly activators; SW480 DNA re-replication, Hoechst DNA content imaging, 48 h; hit rate 1.8% among 340,000; note: % of control where 0% means no effect; nearly all actives have a fitted effect of over 55% in size
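First, 250 cells per well were seeded. Next, compound or vehicle (23 nL) was pinned in, plates sat 48 hr at 37 C. Finally Hoechst was added for 40 min before fluorescence scanning.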
KB-V1 cytotox – kills drug-selected multidrug resistant KB-V1 cells; KB-V1 MDR cells viability, CellTiter-Glo, 72 h; Potency, µM (top dose mostly 46.1 µM), usual class: cytotoxic; hit rate 3.4% among 400,000; note: % is set by controls: 0 for no effect and ±100 for the full control effect; nearly all actives have a fitted effect of over 60% in size
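KB-V1 cells (P-gp-expressing MDR subline of KB-3-1) in phenol-red-free DMEM with 10% FBS were exposed to library compounds over a concentration series for 72 h at 37 degrees C. Viability read by CellTiter-Glo luminescence; concentration-effect curves fitted after normalization.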
MCF10A rerep – inducers of DNA re-replication in MCF 10A breast cells. hit rate 2.9% among 350,000. AID 624296. MCF 10A DNA re-replication, Hoechst nuclear intensity, 48 h. Potency, µM (highest dose often 46.1 µM), for the others: at the top dose activity, positive = re-replication, usual class: activators; note: % of control where 0% means no effect; nearly all actives have a fitted effect of over 50% in size
* = called active by the depositor; [ ] = another dose, or the depositor's remark. Rows were chosen to be rich in hits. Some 10% of all compounds tested hit in one or more screens of this group. Calls come from the whole dose curve; as a rule, active = well fitted curve in the direction sought with a large enough effect; inconclusive = small, poorly fitted or top-dose-only effect, or another doubt; inactive = no such curve, though single readings can be large; an effect the other way counts as inactive or inconclusive. Potency is the fitted concentration of half-maximal effect.

Results for Cc1ccc(-n2ncc3c(NCCCN(C)C)ncnc32)cc1Cl ?
KB-3-1 cytotox: inactive; KB-V1 cytotox: inactive

What do the screens show for `CCCCc1c(C)nn(-c2nnc3c4ccccc4n(C)c3n2)c1C`?
RORg inh: 0.79µM*; Gal4-VP16 FLuc: 7.1µM*; KB-3-1 cytotox: inactive; SW480 rerep: -8%; KB-V1 cytotox: inconclusive; MCF10A rerep: -5%

What do the screens show for `COc1ccc(Cl)cc1NC(=O)CCn1nc(C)cc1C`?
KB-3-1 cytotox: inactive; KB-V1 cytotox: inactive

What do the screens show for `CC(C)(C)C(=O)/C=c1\[nH]c(=O)/c(=C\c2ccc(F)cc2)s1`?
RORg inh: inconclusive; Gal4-VP16 FLuc: inconclusive; KB-3-1 cytotox: inconclusive; SW480 rerep: 15%; KB-V1 cytotox: inconclusive; MCF10A rerep: inconclusive

How did O=C(NCC1CCCO1)C(=O)N/N=C/c1cc(Cl)ccc1O (stereo not given) do in these assays?
RORg inh: 13µM*; Gal4-VP16 FLuc: inconclusive; KB-3-1 cytotox: inactive; SW480 rerep: 15µM*; KB-V1 cytotox: inactive; MCF10A rerep: 7%

Results for Cc1ccc(N2CC(C)Cn3c2nc2c3c(=O)n(Cc3cccc(Cl)c3)c(=O)n2C)cc1 (stereo not given) ?
KB-3-1 cytotox: inactive; KB-V1 cytotox: inactive

What do the screens show for `CC(C)CCN(C(=O)Nc1ccccc1)C(C)c1cccs1` (stereo not given)?
RORg inh: 19%; Gal4-VP16 FLuc: 18%; KB-3-1 cytotox: inactive; SW480 rerep: inconclusive; KB-V1 cytotox: inactive; MCF10A rerep: 0%

How did O=C(NCC[C@H]1CC[C@H](NS(=O)(=O)c2ccccc2F)[C@@H](CO)O1)c1ccc(F)cc1 do in these assays?
KB-3-1 cytotox: inactive; KB-V1 cytotox: inactive

Results for COc1ccc(NC(=O)COC(=O)CCc2nc3ccccc3c(=O)[nH]2)c(OC)c1 ?
KB-3-1 cytotox: inactive; SW480 rerep: -5%; KB-V1 cytotox: inconclusive; MCF10A rerep: -2%

How did CC(=O)N1CCN(C(=S)Nc2ccc(SC(F)F)cc2)CC1 do in these assays?
RORg inh: 32%; Gal4-VP16 FLuc: -6%; KB-3-1 cytotox: inactive; SW480 rerep: 2%; KB-V1 cytotox: 21µM*; MCF10A rerep: 11%

What do the screens show for `CC(C)=CCC/C(C)=C/CO/N=C1/C[C@@H](O)[C@@H](O)[C@@H]2[C@H]3C(=O)N(c4ccc(F)cc4F)C(=O)[C@@H]3CC[C@H]12`?
RORg inh: 1%[10 µM]; Gal4-VP16 FLuc: -6%[10 µM]

How did COCCSc1ncnc2c1oc1nc3c(cc12)COC(C)(C)C3 do in these assays?
RORg inh: 0%; Gal4-VP16 FLuc: -11%; KB-3-1 cytotox: inconclusive; SW480 rerep: inconclusive; KB-V1 cytotox: inactive; MCF10A rerep: 15%

How did CC(=O)c1ccc(C(=O)N(Cc2cccnc2)c2nc3c(C)c(C)ccc3s2)cc1 do in these assays?
KB-3-1 cytotox: inactive; KB-V1 cytotox: inactive

Results for CC(=O)c1c(C)oc2c(Br)cc(NS(=O)(=O)c3ccc(Br)cc3)cc12 ?
KB-3-1 cytotox: inactive; KB-V1 cytotox: inconclusive

How did COc1ccc(CCNC(=O)c2ccc(CS(=O)(=O)c3ccc(Cl)cc3)o2)cc1OC do in these assays?
RORg inh: inconclusive; Gal4-VP16 FLuc: -1%; KB-3-1 cytotox: inactive; SW480 rerep: inconclusive; KB-V1 cytotox: 2.6µM*; MCF10A rerep: 28%

What do the screens show for `CC(C)(C)c1cc(NCc2ccccn2)n2ncc(-c3ccc(Cl)cc3)c2n1`?
RORg inh: 0.56µM*; Gal4-VP16 FLuc: inconclusive; KB-3-1 cytotox: inactive; SW480 rerep: -6%; KB-V1 cytotox: inactive; MCF10A rerep: 11%

How did O=S1(=O)C=C(Sc2nc3ccccc3s2)c2ccccc21 do in these assays?
RORg inh: 4.5µM*; Gal4-VP16 FLuc: 2.8µM*; KB-3-1 cytotox: 2.3µM*; SW480 rerep: inconclusive; KB-V1 cytotox: inconclusive; MCF10A rerep: 2.9µM*

Results for C/C(=N\NC(=O)c1ccncc1)c1cccs1 ?
RORg inh: inconclusive; Gal4-VP16 FLuc: 29%[10 µM]; KB-3-1 cytotox: inactive; SW480 rerep: -18%; KB-V1 cytotox: inactive; MCF10A rerep: -3%

How did O=C(CCn1c(SCC(=O)NCc2ccco2)nc2ccccc2c1=O)NCCc1ccccc1 do in these assays?
RORg inh: 29%; Gal4-VP16 FLuc: 0%; KB-3-1 cytotox: inactive; SW480 rerep: -7%; KB-V1 cytotox: 21µM*; MCF10A rerep: -2%

How did CC(C)(CO)NCc1cccc(OCc2ccc(Cl)cc2)c1 do in these assays?
RORg inh: -7%; Gal4-VP16 FLuc: -1%; KB-3-1 cytotox: inconclusive; SW480 rerep: 1%; KB-V1 cytotox: inconclusive; MCF10A rerep: 10%

Results for Nc1nc(-c2ccccn2)nc(N)c1Cc1c(F)cccc1Cl ?
RORg inh: 2.8µM*; Gal4-VP16 FLuc: 11µM*; KB-3-1 cytotox: inconclusive; SW480 rerep: inconclusive; KB-V1 cytotox: inconclusive; MCF10A rerep: inconclusive

How did O=C(Nc1ccncc1)c1cnn2c1NC(=C1CC1)C=C2C(F)F do in these assays?
KB-3-1 cytotox: inactive; KB-V1 cytotox: inconclusive

Results for CN(C)S(=O)(=O)c1cccc(NC(=S)N2CCc3ccccc32)c1 ?
RORg inh: 14µM*; Gal4-VP16 FLuc: inconclusive; KB-3-1 cytotox: inactive; SW480 rerep: 10%; KB-V1 cytotox: inactive; MCF10A rerep: inconclusive

Results for O=C(NCCCN1CCOCC1)c1cccc(S(=O)(=O)N2CCOCC2)c1 ?
KB-3-1 cytotox: inactive; SW480 rerep: 5%; KB-V1 cytotox: inactive; MCF10A rerep: 9%

What do the screens show for `Cc1ccc(S(=O)(=O)N2CCN(CC(=O)NC3CCCc4ccccc43)CC2)c(C)c1` (stereo not given)?
RORg inh: -4%; Gal4-VP16 FLuc: 1%; KB-3-1 cytotox: inactive; SW480 rerep: inconclusive; KB-V1 cytotox: 4.1µM*; MCF10A rerep: 21%

Results for CC(NC(=O)c1cc2sccc2n1C)c1ccc2c(c1)OCCO2 (stereo not given) ?
RORg inh: 7%; Gal4-VP16 FLuc: -15%; KB-3-1 cytotox: inconclusive; SW480 rerep: -4%; KB-V1 cytotox: 21µM*; MCF10A rerep: inconclusive

What do the screens show for `CCOC(=O)[C@]12CCC=C1N(CCC1=CCCCC1)C(=O)[C@H](CC(=O)N1CCN(C(=O)c3ccco3)CC1)C2`?
KB-3-1 cytotox: inactive; KB-V1 cytotox: inactive

How did Cn1c(-c2ccccc2)c(O)c(=O)c2ccccc21 do in these assays?
RORg inh: -9%[10 µM]; Gal4-VP16 FLuc: 1%[10 µM]

Results for Cc1cccc(NC(=S)N=Nc2c(O)n(CN3CCOCC3)c3ccccc23)c1C ?
RORg inh: 0.71µM*; Gal4-VP16 FLuc: 1.1µM*; KB-3-1 cytotox: inconclusive; SW480 rerep: 3%; KB-V1 cytotox: inactive; MCF10A rerep: 20%
